Data as given in paper PMC8384837, “Expanding the binding specificity for RNA recognition by a PUF domain”.

target: PUM1 PUF domain R4-DYG (Homo sapiens, UniProt Q14671 828-1176, N971D;H972Y;Q975G); test: yeast three-hybrid, YBZ-1, SC-Leu-His + 0.5 mM 3-AT, 4 days; details: tags: N-Gal4 AD-HA kept; label: inside an RPR1-promoter hybrid RNA with tandem MS2 sites; ssRNA
Procedure, shortened: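 Repeat regions from input (SC-Leu) and selection (SC-Leu-His + 0.5 mM 3-AT) plates were PCR-amplified and Illumina-sequenced after four days of growth. The cells were strain YBZ-1 with a LexA–MS2 coat fusion and a HIS3 reporter, co-expressing Pumilio-1 PUF domain libraries and matching RNA elements from a centromeric plasmid. The interaction score is the log change in variant frequency from input to selection, taken in log2 with a pseudocount of 1 for absent variants.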

First: GGCUAGAACUAGUGGAUCCCCCGGCGCCCGGCGGCUCGAGCCCGGGUAAGUGUAUAUAGUCUGCAUGCCGCCGGGCGCCAUGCCUGCAGGUCGACUCUAGAAAACAUG
Second: GGCUAGAACUAGUGGAUCCCCCGGCGCCCGGCGGCUCGAGCCCGGGUAAGUGUACAUAGUCUGCAUGCCGCCGGGCGCCAUGCCUGCAGGUCGACUCUAGAAAACAUG
The binding signal of the first is higher: 6.59 log2 enrichment (interaction score) for the first, 5.37 log2 enrichment (interaction score) for the second.

In the case of “GGCUAGAACUAGUGGAUCCCCCGGCGCCCGGCGGCUCGAGCCCGGGUAAGUGUAAAUAGUCUGCAUGCCGCCGGGCGCCAUGCCUGCAGGUCGACUCUAGAAAACAUG”, the binding signal is reported as 6.38 log2 enrichment (interaction score).
